Measured values published in PubChem BioAssay.
For some of these results: Results with a measured potency or affinity are listed apart. Active and inactive are the calls of the source. The rule behind the calls is not given here.

These compounds were tested against Plasmodium falciparum protein kinase 6 (PK6, PF3D7_1337100) (UniProt Q8IDW1) (assay: PfPK6 kinase inhibitors, biochemical, TCAMS library (AID 1159586)). Conditions: recombinant PfPK6, Kinase-Glo ATP depletion luminescence.
Sequence of Plasmodium falciparum protein kinase 6 (PK6, PF3D7_1337100) (Q8IDW1 1-305): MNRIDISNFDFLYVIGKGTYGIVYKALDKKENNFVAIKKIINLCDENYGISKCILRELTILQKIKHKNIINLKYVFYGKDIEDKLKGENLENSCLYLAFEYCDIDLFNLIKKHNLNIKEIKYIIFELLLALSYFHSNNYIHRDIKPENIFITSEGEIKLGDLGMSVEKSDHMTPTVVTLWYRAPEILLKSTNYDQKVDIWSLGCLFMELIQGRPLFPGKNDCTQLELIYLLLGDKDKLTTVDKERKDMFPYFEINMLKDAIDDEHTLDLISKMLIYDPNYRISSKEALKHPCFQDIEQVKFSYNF

Row | SMILES | outcome
1 | CC(C)c1cccc(OCC2CCN(c3ncc(C(=O)Nc4ccccc4)cc3Cl)CC2)c1 | inactive
2 | CN(C)C(=O)c1cc(CNCc2ccccc2)ccc1-c1cccc(CNCc2ccc(-c3ccccc3)cc2)c1 | inactive
3 | O=C(Nc1ccc(C(=O)N(Cc2ccc3c(c2)OCO3)C2CCCC2)cc1)c1cccs1 | inactive
4 | CN1CCN(c2cc(NC(=O)Nc3ccc(-c4ccncc4)c(Cl)c3)ccc2Br)CC1 | inactive
5 | COc1ccc2nccc([C@@H](O)CN3CCC(NCc4cc5ccccn5n4)CC3)c2c1 | inactive
6 | CCCCN1CCN(CC(O)CNC(=O)Nc2ccc(Cl)cc2)CC1 (configuration not stated) | inactive
7 | CCCC(CNCc1cccc(OCC)c1)CNc1cc(=O)c2ccccc2[nH]1 (configuration not stated) | inactive
8 | NS(=O)(=O)c1cccc(-c2ccc3c(=O)[nH]cnc3c2)c1 | inactive
9 | Cc1c(Oc2ccc(-n3ccnc3)cc2)ncnc1N1CCC2(CC1)CNCc1ccccc12 | inactive
10 | CCOC(=O)N[C@@H]1CN[C@@H](C#Cc2cc3c(Nc4ccc(OCc5cccc(F)c5)c(Cl)c4)ncnc3s2)C1 | inactive
11 | Cc1cccc2[nH]c(-c3ccc(-c4cccc(NC(=O)Nc5ccsc5)c4)s3)nc12 | inactive
12 | CC(CNc1nc(NCC(c2ccccc2)c2ccccc2)c2[nH]cnc2n1)c1ccccc1 (configuration not stated) | inactive
13 | c1cc2c3c(cccc3c1)NC(CCCCCCCCC1=Nc3cccc4cccc(c34)N1)=N2 | inactive
14 | Clc1ccc(-c2[nH]c3ccccc3c2CN2CCC(N3CCCCC3)CC2)cc1 | inactive
15 | N#Cc1ccc2[nH]cc(CN3CCC4(CC3)CN(CCNCc3ccccc3)C(=O)CO4)c2c1 | inactive
16 | COc1ccc2cc(C(c3nnnn3CC3CCCO3)N3CCc4ccccc43)c(=O)[nH]c2c1 (configuration not stated) | inactive
17 | CC1CN(c2ccc(NC(=O)c3cccs3)cc2)CCN1Cc1cccc(F)c1 (configuration not stated) | inactive
18 | NC1=NC(c2ccccc2)N(c2ccccc2)C(N)=N1 (configuration not stated) | inactive
19 | Cc1[nH]c2ccccc2c1C1CCN(CCCCNC(=O)c2ccc(-c3ccc(C#N)cc3)cc2)CC1 | inactive
20 | Cc1nc2nc(N)nc(N)c2c(C)c1Cc1cccc(C(F)(F)F)c1 | inactive
21 | O=C(Nc1ccc2nc(-c3ccccc3)[nH]c2c1)c1cc(-c2ccc3c(c2)OCCO3)n[nH]1 | inactive
22 | CC1(C)CN(CCC2CCC(NC(=O)/C=C/c3ccccc3F)CC2)Cc2ccc(C#N)cc21 (configuration not stated) | inactive
23 | COc1cc(NC(=O)/C=C/c2cc3ccccc3n2C)ccc1OCCN(C(C)C)C(C)C | inactive
24 | O=C(Nc1ccc2ccccc2n1)c1ccccc1-c1ccccc1 | inactive
25 | COc1cc(NC(=O)c2sc(-c3ccc(Cl)cc3)cc2NC(=O)c2cccc(N(C)C)c2)ccc1OCCN1CCCC1 | inactive
26 | COc1cc(NC(=O)/C=C/c2cc(F)cc(F)c2F)cc(OCCN2CCN(CCN3CCOCC3)CC2)c1 | inactive
27 | CCOC(=O)c1ccc(NC(=O)N[C@@H](Cc2ccccc2)C(=O)NC2CCN(Cc3ccc(O)c(OC)c3)C2)cc1 (some centres not stated) | inactive

Each compound was assayed against Protein kinase 7 (PK7), Plasmodium falciparum 3D7 (PF3D7_0213400) (UniProt Q7YTF7) (assay: inhibition of Plasmodium PK7 catalytic activity – biochemical, TCAMS antimalarial set, Kinase-Glo luminescence (AID 1159587)). Conditions: recombinant PfPK7, Kinase-Glo ATP depletion luminescence.
Sequence of Protein kinase 7 (PK7), Plasmodium falciparum 3D7 (PF3D7_0213400) (Q7YTF7 1-343): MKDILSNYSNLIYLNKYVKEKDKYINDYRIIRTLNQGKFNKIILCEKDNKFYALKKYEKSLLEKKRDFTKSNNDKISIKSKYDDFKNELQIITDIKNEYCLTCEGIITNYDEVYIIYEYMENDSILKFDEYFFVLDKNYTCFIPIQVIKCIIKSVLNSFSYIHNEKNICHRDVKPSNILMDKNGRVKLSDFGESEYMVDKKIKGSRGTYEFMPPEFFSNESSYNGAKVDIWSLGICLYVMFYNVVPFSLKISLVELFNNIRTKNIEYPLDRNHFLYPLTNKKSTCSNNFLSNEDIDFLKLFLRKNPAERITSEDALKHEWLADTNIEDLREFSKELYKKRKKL

Row | SMILES | outcome
28 | C[C@@H]1CC[C@H](NC(=O)[C@H](CC2CCCC2)NC(=O)N2CCNCC2)C(=O)CN1S(=O)(=O)c1ccccn1 | inactive
29 | O=C(Nc1cccc(C(F)(F)F)c1)c1cccc(S(=O)(=O)NCC2CCN(CC3CCCCC3)CC2)c1 | inactive
30 | CCc1cn2c3c(cc(C(=O)N[C@@H](Cc4ccccc4)[C@H](O)CNC(C)C)cc13)N(C)S(=O)(=O)C2 | inactive
31 | O=C(NCCc1cccc(F)c1)c1ccc(N2CCN(c3ccncc3)CC2)cn1 | inactive
32 | CCc1cn2c3c(cc(C(=O)N[C@@H](Cc4ccccc4)[C@H](O)CNC4CC4)cc13)N(CC)S(=O)(=O)CC2 | inactive
33 | CC(C)(CNCc1cccc(Oc2ccccc2)c1)c1nc(-c2ccc(Cl)c(O)c2)c(-c2ccnc(N)n2)[nH]1 | inactive
34 | O=C(Nc1cccc(CN2CCCN(Cc3ccc(O)cc3)CC2)c1)c1cc2ccccc2s1 | inactive
35 | Cc1nc(-c2cccc(Nc3nccc(NCC(O)c4ccccc4C(F)(F)F)n3)c2)cs1 (configuration not stated) | inactive
36 | O=C(CCc1ccccc1)N[C@H](Cc1c[nH]c2ccccc12)C(=O)N1CCC(NCc2ccc3c(c2)Cc2ccccc2-3)CC1 | inactive
37 | Cc1nn(CC(C)C)c2sc(C(=O)N3CCN(S(=O)(=O)c4ccc(C#N)cc4)CC3)cc12 | inactive
38 | Cc1cnc(C(=O)Nc2ccc3c(c2)CCCN(Cc2c[nH]c4cnccc24)C3)cn1 | inactive
39 | COc1ccc(-n2ccnc2SCC(=O)Nc2cc(C(F)(F)F)ccc2Cl)c(OC)c1 | inactive
40 | CCCC(=O)Nc1ccc(OCCN(Cc2ccccc2OC(F)(F)F)c2ccc(C(F)(F)F)c(C#N)c2)cc1 | inactive
41 | CC(C)c1cccc(OCC2CCN(c3ncc(C(=O)Nc4ccccc4)cc3Cl)CC2)c1 | inactive
42 | CN(C)C(=O)c1cc(CNCc2ccccc2)ccc1-c1cccc(CNCc2ccc(-c3ccccc3)cc2)c1 | inactive
43 | O=C(Nc1ccc(C(=O)N(Cc2ccc3c(c2)OCO3)C2CCCC2)cc1)c1cccs1 | inactive
44 | CN1CCN(c2cc(NC(=O)Nc3ccc(-c4ccncc4)c(Cl)c3)ccc2Br)CC1 | inactive
45 | COc1ccc2nccc([C@@H](O)CN3CCC(NCc4cc5ccccn5n4)CC3)c2c1 | inactive
46 | CCCCN1CCN(CC(O)CNC(=O)Nc2ccc(Cl)cc2)CC1 (configuration not stated) | inactive
47 | CCCC(CNCc1cccc(OCC)c1)CNc1cc(=O)c2ccccc2[nH]1 (configuration not stated) | inactive

Row | SMILES | outcome
48 | NS(=O)(=O)c1cccc(-c2ccc3c(=O)[nH]cnc3c2)c1 | inactive
49 | Cc1c(Oc2ccc(-n3ccnc3)cc2)ncnc1N1CCC2(CC1)CNCc1ccccc12 | inactive
50 | CCOC(=O)N[C@@H]1CN[C@@H](C#Cc2cc3c(Nc4ccc(OCc5cccc(F)c5)c(Cl)c4)ncnc3s2)C1 | inactive
51 | Cc1cccc2[nH]c(-c3ccc(-c4cccc(NC(=O)Nc5ccsc5)c4)s3)nc12 | inactive
52 | CC(CNc1nc(NCC(c2ccccc2)c2ccccc2)c2[nH]cnc2n1)c1ccccc1 (configuration not stated) | inactive
53 | c1cc2c3c(cccc3c1)NC(CCCCCCCCC1=Nc3cccc4cccc(c34)N1)=N2 | inactive
54 | Clc1ccc(-c2[nH]c3ccccc3c2CN2CCC(N3CCCCC3)CC2)cc1 | inactive
55 | N#Cc1ccc2[nH]cc(CN3CCC4(CC3)CN(CCNCc3ccccc3)C(=O)CO4)c2c1 | inactive
56 | COc1ccc2cc(C(c3nnnn3CC3CCCO3)N3CCc4ccccc43)c(=O)[nH]c2c1 (configuration not stated) | inactive
57 | CC1CN(c2ccc(NC(=O)c3cccs3)cc2)CCN1Cc1cccc(F)c1 (configuration not stated) | inactive
58 | NC1=NC(c2ccccc2)N(c2ccccc2)C(N)=N1 (configuration not stated) | inactive
59 | Cc1[nH]c2ccccc2c1C1CCN(CCCCNC(=O)c2ccc(-c3ccc(C#N)cc3)cc2)CC1 | inactive
60 | Cc1nc2nc(N)nc(N)c2c(C)c1Cc1cccc(C(F)(F)F)c1 | inactive
61 | O=C(Nc1ccc2nc(-c3ccccc3)[nH]c2c1)c1cc(-c2ccc3c(c2)OCCO3)n[nH]1 | inactive
62 | CC1(C)CN(CCC2CCC(NC(=O)/C=C/c3ccccc3F)CC2)Cc2ccc(C#N)cc21 (configuration not stated) | inactive
63 | COc1cc(NC(=O)/C=C/c2cc3ccccc3n2C)ccc1OCCN(C(C)C)C(C)C | inactive
64 | O=C(Nc1ccc2ccccc2n1)c1ccccc1-c1ccccc1 | inactive
65 | COc1cc(NC(=O)c2sc(-c3ccc(Cl)cc3)cc2NC(=O)c2cccc(N(C)C)c2)ccc1OCCN1CCCC1 | inactive
66 | COc1cc(NC(=O)/C=C/c2cc(F)cc(F)c2F)cc(OCCN2CCN(CCN3CCOCC3)CC2)c1 | inactive
67 | CCOC(=O)c1ccc(NC(=O)N[C@@H](Cc2ccccc2)C(=O)NC2CCN(Cc3ccc(O)c(OC)c3)C2)cc1 (some centres not stated) | inactive
